Test results from PubChem BioAssay AID624098 (National Center for Advancing Translational Sciences (NCATS), 2012).
Inconclusive results are not listed. The source made the active and inactive calls.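 The calls were made as follows: active = immobility above 50% at 10 µM after 1 hour; inconclusive = immobility from 15% to 50% at 1 hour; inactive = immobility below 15%.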

experiment: Assay for General Anesthetic Phenotype in Xenopus Tadpoles; conditions: startle-response immobility, 1 h, at 10 µM, stronger effect = higher value
From the text: Anesthetic development has remained a largely empirical process. There are growing concerns about the cognitive effects of known general anesthetics and acceleration of the onset of neurodegenerative disease. The compounds' toxicity and multiple specific binding targets in the mammalian brain [4] has made them less attractive as drug leads. This assay was designed for the in vivo follow-up testing of compounds in tadpoles. References: [1] S.L. Bianchi, T. Tran, C. Liu, S. Lin, Y. Li, J.M. Keller, R.G. Eckenhoff, and M.F. Eckenhoff, Brain and behavior changes in 12-month-old Tg2576 and nontransgenic mice exposed to anesthetics. Neurobiol Aging 29 (2008) 1002-10. Z. Xie, Y. Dong, U. Maeda, R.D. Moir, W. Xia, D.J. Culley, G. Crosby, and R.E. Tanzi, The inhalation anesthetic isoflurane induces a vicious cycle of apoptosis and amyloid beta-protein accumulation. J Neurosci 27 (2007) 1247-54. P. Honegger, and J.M. Matthieu, Selective toxicity of the general anesthetic propofol for GABAergic neurons in rat brain cell cultures. J Neurosci Res 45 (1996) 631-6. M.F. Eckenhoff, K. Chan, and R.G. Eckenhoff, Multiple specific binding targets for inhaled anesthetics in the mammalian brain. J Pharmacol Exp Ther 300 (2002) 172-9. C.A. Butts, J. Xi, G. Brannigan, A.A. Saad, S.P. Venkatachalan, R.A. Pearce, M.L. Klein, R.G. Eckenhoff, and I.J. Dmochowski, Identification of a fluorescent general anesthetic, 1-aminoanthracene. Proc Natl Acad Sci U S A 106 (2009) 6501-6. W.A. Lea, J. Xi, A. Jadhav, L. Lu, C.P. Austin, A. Simeonov, and R.G. Eckenhoff, A high-throughput approach for identification of novel general anesthetics. PLoS One 4 (2009) e7150.
Pre-limb bud Xenopus tadpoles were obtained in large batches from Nasco, Inc. Batches of 10 tadpoles were placed in 20 mm Petri dishes with approximately 20 ml of pond water ("pond water" is approximately a 20-fold dilution of Ringers saline solution). Compounds were added to the pond water from DMSO stock to obtain 100, 10 and 1 microM concentrations. Tadpoles were then incubated with these solutions for 1 hour, and then scored for "anesthesia". Anesthesia in this case is lack of movement in response to a sharp tap on the Petri dish lid, i.e., a lack of startle response. This correlates well to the loss of righting reflex in rodents and the loss of consciousness in humans. The pond water is then changed, and the return of a startle response is monitored for 24 hours. Immobility at 24 hours is considered death.

| SMILES | immobility |
| --- | --- |
| COc1ccc(-c2ccc(=O)n(CC(=O)NCCc3ccccc3)n2)cc1OC | 10% (inactive) |
| C[S+](=O)([O-])c1ccc(-c2ccc(=O)n(CC(=O)NCCc3ccccc3)n2)cc1 | 5% (inactive) |
| O=C(Cn1nc(-c2ccncc2)ccc1=O)NCCc1ccccc1 | 5% (inactive) |
| CC(C)(C)c1ccc(-c2ccc(=O)n(CC(=O)NCCc3ccccc3)n2)cc1 | 90% (active) |
| O=C(Cn1nc(C2CC2)ccc1=O)NCCc1ccccc1 | 0% (inactive) |
| CC(C)Oc1ccc(-c2ccc(=O)n(CC(=O)NCCc3ccccc3)n2)cc1 | 95% (active) |
| O=C(Cn1nc(-c2ccc(OC(F)(F)F)cc2)ccc1=O)NCCc1ccccc1 | 80% (active) |
| Cc1ccc(-c2ccc(=O)n(CC(=O)NCCc3ccccc3)n2)cc1 | 90% (active) |
| O=C(Cn1nc(-c2ccc(F)cc2)ccc1=O)NCCc1ccccc1 | 5% (inactive) |
| CC(C)c1ccc(=O)n(CC(=O)NCCc2ccccc2)n1 | 0% (inactive) |
| O=C(Cn1nc(-c2ccc3c(c2)OCO3)ccc1=O)NCCc1ccccc1 | 0% (inactive) |
| Cc1ccccc1-c1ccc(=O)n(CC(=O)NCCc2ccccc2)n1 | 0% (inactive) |
| Cc1ccc(=O)n(CC(=O)NCCc2ccccc2)n1 | 5% (inactive) |
| CCCCc1ccc(-c2ccc(=O)n(CC(=O)NCCc3ccccc3)n2)cc1 | 5% (inactive) |
| O=C(Cn1nc(-c2cccnc2)ccc1=O)NCCc1ccccc1 | 0% (inactive) |
| Cc1ccc(-c2ccc(=O)n(CC(=O)NCCc3ccccc3)n2)cn1 | 0% (inactive) |
| CN(C)c1ccc(-c2ccc(=O)n(CC(=O)NCCc3ccccc3)n2)cc1 | 0% (inactive) |
| COc1ccccc1-c1ccc(=O)n(CC(=O)NCCc2ccccc2)n1 | 5% (inactive) |
| O=C(Cn1ncccc1=O)NCCc1ccccc1 | 0% (inactive) |
| N#Cc1ccc(-c2ccc(=O)n(CC(=O)NCCc3ccccc3)n2)cc1 | 0% (inactive) |

same assay, conditions: startle-response immobility, 1 h, measured here: 24 h immobility, toxicity/death, at 10 µM

| SMILES | immobility |
| --- | --- |
| COc1ccc(-c2ccc(=O)n(CC(=O)NCCc3ccccc3)n2)cc1OC | 15% |
| C[S+](=O)([O-])c1ccc(-c2ccc(=O)n(CC(=O)NCCc3ccccc3)n2)cc1 | 5% |
| O=C(Cn1nc(-c2ccncc2)ccc1=O)NCCc1ccccc1 | 10% |
| CC(C)(C)c1ccc(-c2ccc(=O)n(CC(=O)NCCc3ccccc3)n2)cc1 | 10% |
| O=C(Cn1nc(C2CC2)ccc1=O)NCCc1ccccc1 | 5% |
| CC(C)Oc1ccc(-c2ccc(=O)n(CC(=O)NCCc3ccccc3)n2)cc1 | 5% |
| O=C(Cn1nc(-c2ccc(OC(F)(F)F)cc2)ccc1=O)NCCc1ccccc1 | 10% |
| Cc1ccc(-c2ccc(=O)n(CC(=O)NCCc3ccccc3)n2)cc1 | 0% |
| O=C(Cn1nc(-c2ccc(F)cc2)ccc1=O)NCCc1ccccc1 | 0% |
| CC(C)c1ccc(=O)n(CC(=O)NCCc2ccccc2)n1 | 5% |
| O=C(Cn1nc(-c2ccc3c(c2)OCO3)ccc1=O)NCCc1ccccc1 | 0% |
| Cc1ccccc1-c1ccc(=O)n(CC(=O)NCCc2ccccc2)n1 | 10% |
| Cc1ccc(=O)n(CC(=O)NCCc2ccccc2)n1 | 15% |
| CCCCc1ccc(-c2ccc(=O)n(CC(=O)NCCc3ccccc3)n2)cc1 | 5% |
| O=C(Cn1nc(-c2cccnc2)ccc1=O)NCCc1ccccc1 | 15% |
| Cc1ccc(-c2ccc(=O)n(CC(=O)NCCc3ccccc3)n2)cn1 | 0% |
| CN(C)c1ccc(-c2ccc(=O)n(CC(=O)NCCc3ccccc3)n2)cc1 | 10% |
| COc1ccccc1-c1ccc(=O)n(CC(=O)NCCc2ccccc2)n1 | 15% |
| O=C(Cn1ncccc1=O)NCCc1ccccc1 | 5% |
| N#Cc1ccc(-c2ccc(=O)n(CC(=O)NCCc3ccccc3)n2)cc1 | 5% |
